# Only some compounds are listed: those with a hit (about 2.4% of all), similar ones and a draw of the others.
# POLB inh: blocks human DNA polymerase beta activity. Potency, µM (top dose mostly 114 µM), for inactives: top-dose activity change, negative = inhibition, hits mostly inhibitors. Pol beta primer extension/strand displacement, fluorescence kinetic. actives 1.3% (n = 340,000). P06746; note: potency is the fitted concentration of half-maximal effect; % is set by controls: 0 for no effect and ±100 for the full control effect
#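 Reaction started by 50 nM substrate onto compound-treated Pol beta (10 nM, 15 min preincubation, room temperature); plates read at 0 min and 10 min. Normalized concentration-effect data fitted by four-parameter Hill equation.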
# GLS inh: blocks human kidney-isoform glutaminase activity; AID 624170; GLS enzymatic activity, qHTS titration; Potency, µM (highest dose often 45.5 µM), for inactives: top-dose activity change, negative = inhibition, actives largely listed as inhibitors; actives 0.21% (n = 410,000); note: potency is the fitted concentration of half-maximal effect; % is set by controls: 0 for no effect and ±100 for the full control effect
# Target sequence (O94925 whole entry, looked up, canonical isoform): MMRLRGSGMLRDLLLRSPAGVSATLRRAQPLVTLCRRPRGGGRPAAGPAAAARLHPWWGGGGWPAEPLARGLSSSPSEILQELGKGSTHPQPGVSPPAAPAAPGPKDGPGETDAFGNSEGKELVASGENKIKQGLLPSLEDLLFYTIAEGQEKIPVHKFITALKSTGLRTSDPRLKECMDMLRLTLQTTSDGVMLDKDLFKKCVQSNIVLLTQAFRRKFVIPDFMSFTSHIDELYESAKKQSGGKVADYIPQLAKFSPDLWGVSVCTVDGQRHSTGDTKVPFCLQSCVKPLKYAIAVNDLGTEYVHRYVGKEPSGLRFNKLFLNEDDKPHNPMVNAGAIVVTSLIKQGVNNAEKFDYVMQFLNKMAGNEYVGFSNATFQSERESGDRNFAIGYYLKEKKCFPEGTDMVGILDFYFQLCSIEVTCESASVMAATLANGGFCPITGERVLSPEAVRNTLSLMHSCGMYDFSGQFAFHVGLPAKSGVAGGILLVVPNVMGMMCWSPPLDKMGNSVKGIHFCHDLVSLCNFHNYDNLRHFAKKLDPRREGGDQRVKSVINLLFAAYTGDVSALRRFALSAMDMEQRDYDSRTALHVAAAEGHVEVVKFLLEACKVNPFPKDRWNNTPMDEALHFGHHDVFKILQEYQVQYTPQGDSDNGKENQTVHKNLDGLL
#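 Enzyme dispensed in phosphate buffer (45 mM, pH 8.2, 0.02% Tween-20), compounds pinned in, then 1 mM L-glutamine solution and the glutamate oxidase–HRP–Amplex Red mix added; fluorescence read immediately and again after 30 min at room temperature.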
# Pol eta inh-1: inhibitors of human DNA polymerase eta; Q9Y253; recombinant Pol eta, fluorescent DNA replication assay; Potency, µM (series often up to 114 µM), for inactives: top-dose activity change, negative = inhibition, usual class: inhibitors; actives 1.2% (n = 390,000); note: potency is the fitted concentration of half-maximal effect; % is set by controls: 0 for no effect and ±100 for the full control effect
#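 Pol eta at 10 nM preincubated with compounds 15 min at room temperature; reaction started with fluorescent substrate (50 nM final) and read kinetically at 0 and 10 min.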
# Pol iota inh: inhibitors of human DNA polymerase iota; actives 1% (n = 390,000); Q9UNA4; Pol iota fluorescent replication assay, 10 min; Potency, µM (titrated, usually from 115 µM), for inactives: top-dose activity, negative = inhibition, hits mostly inhibitors; note: potency is the fitted concentration of half-maximal effect
#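 Fluorescent replication assay read twice, at 0 min and 10 min after adding 50 nM (final) substrate. Enzyme (10 nM) and compounds were first incubated 15 min at room temperature; enzyme-free buffer wells were negative controls.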
# Pol kappa inh-1: DNA polymerase kappa (human) inhibition | AID 588579 | Q9UBT6 | purified Pol kappa, fluorescent DNA synthesis assay, 10 min | actives 0.53% (n = 400,000) | Potency, µM (titrated, usually from 107 µM), without a hit: at the highest dose activity, negative = inhibition, actives largely listed as inhibitors; note: potency is the fitted concentration of half-maximal effect; % is set by controls: 0 for no effect and ±100 for the full control effect
#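 10 nM Pol kappa was preincubated with compounds for 15 min at room temperature. Reaction started with 50 nM (final) substrate. Fluorescence read kinetically at 0 and 10 min.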
# APE1 inh: APE1 (human) endonuclease inhibition; P27695; recombinant APE1, TAMRA/BHQ-2 abasic DNA cleavage fluorescence; Potency, µM (titrated, usually from 65.8 µM), inactives show at the top dose activity change, negative = inhibition, actives largely listed as inhibitors; actives 0.35% (n = 350,000);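 note: potency is the fitted concentration of half-maximal effect; plate controls were vehicle for no effect and reference inhibitor for full effect; nearly all actives have a fitted effect of over 55% in size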
#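 Measures dequenching upon AP-site incision of a 5'-TAMRA/3'-BHQ-2 THF-containing duplex, 50 nM; human APE1 0.75 nM after 15 min room-temperature exposure to compound; kinetic three-point read at one-minute spacing.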
# GALK inh confirm: confirmation of human galactokinase (GALK) inhibitors; shares compounds with Pol eta inh-1; purified GALK, Kinase-Glo ATP depletion luminescence; Potency, µM (doses to about 115 µM), for the others: top-dose activity, negative = inhibition, usual class: inhibitors; actives 70% (n = 150)
# GALK redox cs: generates H2O2 by redox cycling, flagging GALK artifacts | shares compounds with Pol eta inh-1 | Phenol red-HRP H2O2 redox cycling, absorbance 600 nm | Potency, µM (highest dose often 115 µM), for the others: at the top dose activity change, negative = H2O2 signal, actives largely listed as inhibitors | actives 40% (n = 150) | AID 2035
# HEK293 tox: counter-screen for GALK inhibitors: HEK293 cell cytotoxicity. shares compounds with Pol eta inh-1. AID 2547. actives 10% (n = 170). HEK-293 viability, ATP luminescence (CellTiter-Glo), 24/48 h. Potency, µM (highest dose often 46.1 µM), without a hit: top-dose activity change, negative = cytotoxicity, hits mostly inhibitors; note: potency is the fitted concentration of half-maximal effect; % is set by controls: 0 for no effect and ±100 for the full control effect
# Pol kappa inh-2: Pol kappa (human) inhibition, cherry-pick confirmation. shares compounds with Pol eta inh-1. actives 76% (n = 920). purified Pol-kappa, fluorescent strand-displacement substrate. Potency, µM, actives largely listed as inhibitors; note: potency is the fitted concentration of half-maximal effect
# Pol eta inh-2: confirmation of human DNA polymerase eta inhibitors; shares compounds with Pol eta inh-1; Pol eta primer extension, TAMRA/BHQ fluorescence, 10 min; Potency, µM, hits mostly inhibitors; actives 64% (n = 2,600); AID 720502; note: potency is the fitted concentration of half-maximal effect
# Numbers without * were called inactive; ? = inconclusive; · = no result given; [ ] = another dose, or the depositor's remark. Calls come from the whole dose curve; as a rule, active = well fitted curve in the direction sought with a large enough effect; inconclusive = small, poorly fitted or top-dose-only effect, or another doubt; inactive = no such curve, though single readings can be large; an effect the other way counts as inactive or inconclusive.
SMILES,POLB inh,GLS inh,Pol eta inh-1,Pol iota inh,Pol kappa inh-1,APE1 inh,Pol kappa inh-2,Pol eta inh-2,others
NNc1cc([N+](=O)[O-])cc2c1C(=O)N(Cc1ccccc1)S2=O (stereo unspecified),?,-6%,45µM*,35µM*,79µM*,-11%,?,?,
COc1ccc(NC(=O)CN(c2ccc(C(C)C)cc2)S(=O)(=O)c2c(C)noc2C)cc1OC,-5%,-1%,1%,18%,-2%,-1%,·,·,
CCCCN1Cc2c(nc3cc(-c4ccco4)[nH]n3c2=O)C1=O,25µM*,-1%,?,?,?,-8%,·,30*,
CS(=O)(=O)C1=NSC2=NC(=O)/C(=C\c3cccn3-c3ccccc3Cl)C(=N)N21,35µM*,-15%,40µM*,?,?,-8%,·,?,
CCc1ccc(NS(=O)(=O)c2ccc3[nH]cc(C(=O)NC4CCCC4)c(=O)c3c2)cc1,50µM*,-1%,?,89µM*,?,·,?,·,
COc1ccccc1C(CNC(=O)c1ccc(NS(=O)(=O)c2ccc(C(C)=O)cc2)cc1)N1CCCC1 (stereo unspecified),·,-23%,16µM*,32µM*,?,·,·,?,
COc1cc(C(=O)O)cc(OC)c1OCc1cc(C(=O)O)oc1C,18µM*,-20%,3.2µM*,?,-42%,?,42*,48*,
CC1=NOC(=O)/C1=C\c1ccc(-c2ccc(Br)cc2)o1,32µM*,1%,20µM*,?,-14%,1%,·,85*,
COC(=O)c1ccccc1NC(=O)CSc1nc(N)cc(N)n1,-3%,1%,-12%,-7%,-11%,0%,·,·,
O=C(O)CN1C(=O)/C(=C\c2cccc(OCc3ccccc3F)c2)SC1=S,9%,20%,?,?,-12%,12%,·,·,
Cc1sc2c(c1C)c(=O)n(Cc1ccccc1)c(=O)n2Cc1ccc(F)cc1,7%,0%,·,12%,6%,·,·,·,
CN1CCN(C(=O)c2cc(=O)c3cc(Cl)ccc3o2)CC1,0%,-1%,-5%,33%,4%,18%,·,·,
COC(=O)c1ccccc1NC1=C/C(=N\S(=O)(=O)c2ccc(C(=O)O)cc2)c2ccccc2C1=O,32µM*,-7%,14µM*,1.1µM*,?,?,·,·,GALK inh confirm=?;GALK redox cs=12µM*;HEK293 tox=?
O=C(O)c1cc(-c2ccco2)nc2cc3ccccc3cc12,11µM*,0%,20µM*,?,79µM*,?,·,76*,
CC(=O)N1c2ccc(S(=O)(=O)N3CCCCCC3)cc2CC1C(=O)NCc1ccc(Cl)cc1 (stereo unspecified),0%,-11%,-15%,7%,-12%[60.1 µM],·,·,·,
COc1ccc(-n2c(C)c(C(C)=O)c3cc(O)ccc32)cc1,-26%,10%,-6%,-11%,-6%,·,·,·,
O=C(c1ccncc1)N1CCC2(CC1)CCN(c1ncccn1)CC2,·,·,·,·,-8%[60.1 µM],-1%,·,·,
O=C(O)C/C(=C\c1ccc(N2CCOCC2)c([N+](=O)[O-])c1)c1nc2ccccc2s1,?,26%,32µM*,-23%,?,-2%,?,·,
OCC1OC(n2cnc3c(Cl)nc(Cl)nc32)C(O)C1O (stereo unspecified),·,·,·,·,2%[60.1 µM],3%,·,·,
N=C1/C(=C\c2ccc(Br)o2)C(=O)N=C2SC(CC(=O)N3CCCCC3)=NN12,?,-7%,22µM*,?,32µM*,-5%,·,85*,
COC(=O)C1C2C=CC3(CN(c4cccc(C)c4)C(=O)C13)O2 (stereo unspecified),-28%,-9%,35µM*,?,-25%,0%,·,?,
O=C(O)c1ccc(-c2nc(-c3ccc(Cl)c(Cl)c3)cs2)cc1,10%,-5%,-15%,-5%,11%,7%,·,·,
O=C(Oc1ccccc1F)c1ccc2c(=O)n3c(nc2c1)CCC3,·,-1%,?,?,-28%,18%,·,67*,
O=c1c2ccccc2sn1-c1ccc(S(=O)(=O)N2CCCCC2)cc1,·,95%,-10%,17%,-5%,·,·,·,
CC(=O)NCC1(O)CCCC(C)C1 (stereo unspecified),3%,-2%,-9%,-11%,5%,-1%,·,·,
SMILES,POLB inh,GLS inh,Pol eta inh-1,Pol iota inh,Pol kappa inh-1,APE1 inh,Pol kappa inh-2,Pol eta inh-2,others
COCCNC(=O)c1cccc(NS(=O)(=O)c2cccc3cccnc23)c1,8%,11%,-17%,11%,-6%,-11%,·,·,
O=C(Nc1cc(S(=O)(=O)N2CCOCC2)ccc1O)c1ccc(S(=O)(=O)N2CCCCC2)cc1,·,11%,-9%,5%,1%,-5%,·,·,
CCOc1ccccc1-n1c(SCC(=O)Nc2ccc(CC)cc2)nc2n[nH]c(C)c2c1=N,0%,7%,-7%,17%,-3%,0%,·,·,
O=C(Nc1nc2ccccc2s1)C1CCN(S(=O)(=O)c2cc([N+](=O)[O-])ccc2Cl)CC1,?,-18%,40µM*,?,?,?,?,?,
CN(C(=O)/C=C/c1ccco1)c1ccccc1C(=O)O,18µM*,-18%,45µM*,?,?,?,·,?,
CC(=O)c1ccc(OC(=O)C2CSC3(C)CCC(=O)N23)cc1 (stereo unspecified),·,-6%,8.9µM*,18µM*,-35%,-3%,·,?,
